Data from the supplement of paper PMC3334620.
In all, about 33,000 sequences were measured (“E-score (-0.5 to 0.5)”: median about -0.015, highest 2% from about 0.3 on). The entries come from a sample that favours the highest values as a whole.

The sequences below were run against T1, Abf1 (UniProt P14164) (assay: PBM E-score (8-mer binding enrichment) (E-score (-0.5 to 0.5)); higher = stronger / more preferred TF binding). Conditions: protein concentration: 200 nM; construct: GST-full length.
T1 sequence: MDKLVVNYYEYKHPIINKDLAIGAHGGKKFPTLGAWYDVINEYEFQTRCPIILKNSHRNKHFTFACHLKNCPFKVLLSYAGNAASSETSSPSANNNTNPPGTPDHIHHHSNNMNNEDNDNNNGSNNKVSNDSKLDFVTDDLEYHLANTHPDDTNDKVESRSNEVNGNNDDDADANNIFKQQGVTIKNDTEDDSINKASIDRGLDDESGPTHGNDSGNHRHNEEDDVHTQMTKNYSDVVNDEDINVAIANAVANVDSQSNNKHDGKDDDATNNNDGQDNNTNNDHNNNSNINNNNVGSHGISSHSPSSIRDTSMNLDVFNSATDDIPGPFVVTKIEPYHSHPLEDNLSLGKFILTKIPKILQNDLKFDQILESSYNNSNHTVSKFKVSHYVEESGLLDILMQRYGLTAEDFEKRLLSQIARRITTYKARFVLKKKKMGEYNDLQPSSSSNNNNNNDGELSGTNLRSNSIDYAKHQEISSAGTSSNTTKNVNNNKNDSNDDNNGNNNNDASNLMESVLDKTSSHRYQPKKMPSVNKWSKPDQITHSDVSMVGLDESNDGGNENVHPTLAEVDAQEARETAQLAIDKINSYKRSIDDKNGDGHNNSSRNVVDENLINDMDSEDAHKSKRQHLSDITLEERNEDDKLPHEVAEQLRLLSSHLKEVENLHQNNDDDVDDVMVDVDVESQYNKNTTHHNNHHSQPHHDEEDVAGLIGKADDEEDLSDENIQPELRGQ
Protocol: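 Universal 'all 10-mer' protein binding microarrays (Agilent AMADID 015681) probed with GST-tagged S. cerevisiae TFs (full-length or DBD) made by in vitro transcription/translation (PURExpress), about 100-200 nM. Bound TF was detected with fluorescent anti-GST. Each ungapped 8-mer (which stands for itself and its reverse complement) is scored by the PBM enrichment score (E-score), a modified Wilcoxon-Mann-Whitney statistic from -0.5 to +0.5, computed with the Universal PBM Analysis Suite. Scale: above 0.35 generally sequence-specific binding.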

Sequence	PBM E-score
CATATTAG	0.136
CCGAACGG	-0.0461
GCGTACAC	0.0451
ATCATTTC	0.312
GATATACA	0.111
TCACTACA	0.344
GGTCGCAA	-0.0813
CGATATTC	0.225
ATCGCGAT	0.411
AACAGCTG	-0.0093
AACACCAC	0.00166
TAGGCCGA	-0.106
CAACCTCA	-0.0877
AGTAGTTG	0.067
CGAATGAC	0.312
TACAGGGA	-0.19
CTTATCCC	-0.0767
AGGATCTC	-0.0704
ATCACGGA	0.246
ACGACATC	0.303
GGGATACA	-0.0572
AGGTGACA	0.362
CAATGATA	0.322
ACATGATG	0.119
ATAAATAA	0.246

Sequence	PBM E-score
GCTCACTA	0.0163
CCCCATCA	-0.235
GGTTGGAA	-0.166
GATCGACA	0.013
TCGTATCA	0.331
CTCCGGCC	-0.212
CAGAGTTC	-0.228
AAGTGAGG	-0.0213
ATTTATAA	0.176
CTTACGGC	-0.0264
GCCGTTTA	0.102
AAGACGAA	0.223
CACTCGGC	-0.0263
AGTCCACC	-0.0728
GTCGTAAA	0.184
GGTACGAC	0.185
GTTTTCTA	-0.0572
GCCATTAA	0.0468
GCCATAGC	-0.055
ATGCATAC	0.0289
TAATGATA	0.348
CGTACTAA	0.329
GTGATAAC	0.371
CGCGCAGA	0.103
ACCGGACC	-0.113

Sequence	PBM E-score
TCGTAAGA	0.154
AATGTCGG	-0.0313
CCAGTGAG	-0.251
ATGAGAAG	0.117
GATCAACC	0.005
CTCACTAC	0.203
GCTTACGA	-0.071
AGTGATCC	0.189
ACGATGCG	0.07
AAACGATT	0.292
GTCGTCAA	0.222
AAGACATA	0.103
AACGATCC	-0.00029
ACCGTGCG	0.315
GAGTAAAA	0.0646
CCCGACGA	0.196
TTCCGAAA	0.104
ACCTAATC	0.111
ATCGCCCC	-0.113
CATGTAAG	-0.112
TGAGAGCA	-0.0853
AACGGACC	-0.168
CGTGTCAG	0.27
ATGTACGA	0.444
ACGTGCAC	0.112

Sequence	PBM E-score
AGGCCCTA	-0.113
GTGTGATA	0.327
CCTGATAA	0.1
TAATATTA	0.361
AGATTCCC	-0.0908
CAGTACCC	-0.0706
GTGATATA	0.395
ATGATACG	0.305
CCGAACAA	-0.0373
GGGTAGAA	-0.0486
CTCATTTA	0.0543
GTTCTTAA	0.124
ACGGCGAG	0.111
CGTCTTTC	0.0707
ACTTCGCA	0.0373
AATATCGA	0.0788
TATGATAA	0.258
ACTCTATA	0.145
ACATCATG	0.24
AATGACGT	0.125
CAACCAGG	-0.288
CATCGTGC	0.314
GTCGTTGA	0.327
ATATAAAT	0.3
CGTCACGA	0.336

Sequence	PBM E-score
ATAATCAT	0.326
CTCGTTTC	0.129
AATGATCA	0.347
ATACGGTA	0.319
AATGACAT	0.39
AGATATCT	0.158
GACGAGTC	0.241
ATCACTGG	0.332
CTCTCTGA	-0.149
ATGATTGA	0.346
AGAAACCT	-0.237
AACGAACG	0.144
AAAATCAG	0.193
GTACACGA	0.362
TACGATAA	0.179
ACGCTAGT	0.043
CATATCAA	0.222
GTGACACA	0.343
ACTCGGAG	-0.00102
TCTGATCA	0.155
ATCGTTTG	0.298
CGTACGAA	0.447
AAAACGAG	0.0711
AGTATATC	0.0567
AGCGTGCA	0.0338

Sequence	PBM E-score
AATGATGA	0.282
GAATGAAC	-0.112
ACGGCGCC	0.184
TTCACGAA	0.267
CGGTCAGC	-0.137
ACTTCAAG	0.0326
CTGCCCTA	-0.132
AATGACCT	0.223
CGGGTTAG	-0.173
CACGATCG	0.339
ATTATGCG	0.303
ATCGTGAC	0.255
CGATGACG	0.136
ACACGATA	0.295
GATGATGA	0.223
CCAGGGGC	-0.331
CGTGATCC	-0.0112
AACGGACT	-0.0919
TTTGCAAA	0.0778
CGAGCAAA	0.179
ATATGATG	0.191
CACGGTGC	0.0971
CTGCTGGC	-0.25
CTGCCGTA	0.122
CGAAGGGC	-0.116

Sequence	PBM E-score
AAAGTGGC	-0.118
CGCAAACC	-0.124
CGCAAAAG	-0.0748
ATGACAGC	0.199
GTAGTGAC	0.35
GACGTATA	0.249
GACAGACA	0.119
AGTCGCTC	-0.106
ATACGAAT	0.275
ACAACGCA	-0.00182
GATGTCAA	-0.0282
CTACCTTC	0.0107
ACGCACAT	-0.00733
ATGACAAA	0.338
CTGTACGA	0.383
ATTGCACA	0.0349
CGTGCAAC	0.247
GCCGTGCA	0.223
TAGACGGA	0.122
AGACCCCG	-0.0859
AATATCGG	0.187
ATCGCTAA	0.28
CTTAGCGA	0.0369
GACGTAGA	0.0745
